The results in this text go back to PubChem BioAssay.

Assay [1] can be described thus: binders of probe aFSTL3 on microarray, primary screen, stem cell growth factor project, biochemical, small-molecule microarray, fluorescence 635/667 (AID 1064).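 Also: measures binding of the biotinylated anti-FSTL3 antibody to printed compounds.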 The conditions noted are these: higher = more signal.
Assay [2] is described as follows: binders from COS7 lysate, DM2A8 probe, primary screen, torsin A project, cell lysate, small-molecule microarray, fluorescence 635/667 (AID 1065). As to conditions: higher = more signal, COS7 lysate expressing mutant human TOR1A.
The nature of assay [3]: binders of probe aFGF2 on microarray, primary screen, stem cell growth factor project, biochemical, small-molecule microarray, fluorescence 635/667 (AID 1067).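 Also: measures binding of biotinylated aFGF2 protein to printed compounds on slides; z-score merges feature fluorescence and signal-to-noise across triplicate slides.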 The conditions noted are these: higher = more signal.
Assay [4] can be described thus: binders of probe aFGF10 on microarray, primary screen, stem cell growth factor project, biochemical, small-molecule microarray, fluorescence 635/667 (AID 1071).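 Also: score merges 667 nm spot intensity and signal to noise from triplicate slides.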 The conditions noted are these: higher = more signal.
For assay [5], the target named is Neurogenic locus notch homolog protein 2 (Homo sapiens) (UniProt Q04721). The assay is described as follows: Notch2 binders on small-molecule microarrays, primary screen, biochemical, small-molecule microarray, 635 nm fluorescence, stem cell growth factors (AID 1073). The conditions noted are these: Notch2 binding, higher = more signal.
Assay [6] addresses Pro-neuregulin-1, membrane-bound isoform (Homo sapiens) (UniProt Q02297). Kind of assay: NRG1 binders on small-molecule microarrays, primary screen, psychiatric disease protein project, biochemical, small-molecule microarray, fluorescence 635/667 (AID 1075).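 Also: score combines 667 nm spot fluorescence with signal to noise.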 As to conditions: NRG1 binding, 635 nm fluorescence, higher = more signal.
Assay [7] deals with Neuregulin-1 EGF-like domain. The assay is described as follows: binders of neuregulin-1 EGF-like domain, primary screen, biochemical, small-molecule microarray, 635 nm fluorescence (AID 1081).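 Also: binding of the protein to compounds printed on small-molecule microarray slides.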 As to conditions: small-molecule microarray binding, higher = more signal.
Assay [8] is described as follows: FRG1 promoter luciferase signal modulators, primary screen, FRG1 inhibition for FSHD, cell-based, C2C12 myotubes, firefly/Renilla luciferase, luminescence (AID 1084). As to conditions: higher = more signal, called active from +8 up or from −8 down.
A short description of assay [9]: binders of probe aFST on microarray, primary screen, stem cell growth factor project, biochemical, small-molecule microarray, fluorescence 635/667 (AID 1086).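 Also: score merges 667 nm fluorescence with signal-to-noise of each printed compound spot.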 The conditions noted are these: higher = more signal.
Assay [10] can be described thus: binders of probe aHhip on microarray, primary screen, stem cell growth factor project, biochemical, small-molecule microarray, fluorescence 635/667 (AID 1087).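 Also: score merges spot fluorescence at 667nm with spot signal to noise ratio.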 The conditions noted are these: higher = more signal.
In assay [11] the test system is PRMT1 (protein arginine N-methyltransferase 1). The assay is described as follows: PRMT1 binders on small-molecule microarrays, primary screen, biochemical, small-molecule microarray, 635 nm fluorescence (AID 1088).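 Also: binding of Prmt1 protein to compounds spotted on small-molecule microarray slides.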 The conditions noted are these: small-molecule microarray binding, higher = more signal.
The nature of assay [12]: yeast growth modulation, basal conditions, primary screen, YJM789 clinical isolate, OD600, 24 h (AID 1089).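 Also: growth of clinical yeast isolate S. cerevisiae YJM 789 seeded 1000 cells per well; test concentration not given here.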 The conditions noted are these: S. cerevisiae YJM789 growth, higher = more signal, called active from +8 up or from −8 down.
A short description of assay [13]: fission yeast growth modulation, primary screen, strain 972, OD600, 24 h, no modulator (AID 1090).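 Also: basal condition with compound alone and no growth modifier present; test concentration not given here.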 The conditions noted are these: S. pombe 972 growth, higher = more signal, called active from +8 up or from −8 down.
A short description of assay [14]: S. cerevisiae growth modulation with rapamycin, primary screen, strain BY4716, OD600, 96 h (AID 1091). Also: test concentration not given here. The conditions noted are these: higher = more signal, called active from +8 up or from −8 down.
Assay [15] has as its target Torsin-1A-interacting protein 2 (Homo sapiens) (UniProt Q8NFQ8). Kind of assay: LULL1 binders on small-molecule microarray, primary screen, cell lysate, human LULL1 lysate, 635/667 nm fluorescence (AID 1092).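 Also: score merges per-feature 667 nm fluorescence with signal-to-noise.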 As to conditions: hLULL1 lysate binding, 635 nm fluorescence, higher = more signal.
Assay [16] is described as follows: E. coli growth modulation, two-sided OD650, primary screen, E. coli filamentation project, strain DRC41, 24 h (AID 1093).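 Also: MC1000 strain lacking acrAB efflux and sulA so SOS filamentation is blocked; test concentration not given here.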 The conditions noted are these: OD650, 24 h, higher = more signal, called active from +8 up or from −8 down.
A short description of assay [17]: small-molecule microarray binders of probe aLefty2, primary screen, biochemical, biotinylated probe, 635/667 nm fluorescence (AID 1094).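 Also: score merges spot fluorescence near 667 nm with spot signal-to-noise ratio.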 As to conditions: higher = more signal.
The subject of assay [18] is Noggin (protein binding on small-molecule microarray). The assay is described as follows: Noggin binders on small-molecule microarray, primary screen, biochemical, 635/667 nm fluorescence (AID 1095).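 Also: score merges 667 nm feature fluorescence with signal to noise over triplicate slides.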 As to conditions: 635 nm fluorescence, higher = more signal.
The target of assay [19] is Neurogenic locus notch homolog protein 3 (Homo sapiens) (UniProt Q9UM47). The assay is described as follows: NOTCH3 binders on small-molecule microarray, primary screen, biochemical, 635/667 nm fluorescence (AID 1096). The conditions noted are these: NOTCH3 binding, 635 nm fluorescence, higher = more signal.
The nature of assay [20]: small-molecule microarray binders of probe aEGFR, primary screen, biochemical, biotinylated probe, 635/667 nm fluorescence (AID 1097).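 Also: probe is a biotinylated anti-EGFR antibody binding compounds printed on slides; score combines fluorescence near 667 nm and signal to noise of each spot.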 As to conditions: higher = more signal.

The structures appear in SMILES notation. Calls of active or inactive are those of the source.

Neurogenic locus notch homolog protein 2 (Homo sapiens), sequence (Q04721 whole entry, looked up, canonical isoform): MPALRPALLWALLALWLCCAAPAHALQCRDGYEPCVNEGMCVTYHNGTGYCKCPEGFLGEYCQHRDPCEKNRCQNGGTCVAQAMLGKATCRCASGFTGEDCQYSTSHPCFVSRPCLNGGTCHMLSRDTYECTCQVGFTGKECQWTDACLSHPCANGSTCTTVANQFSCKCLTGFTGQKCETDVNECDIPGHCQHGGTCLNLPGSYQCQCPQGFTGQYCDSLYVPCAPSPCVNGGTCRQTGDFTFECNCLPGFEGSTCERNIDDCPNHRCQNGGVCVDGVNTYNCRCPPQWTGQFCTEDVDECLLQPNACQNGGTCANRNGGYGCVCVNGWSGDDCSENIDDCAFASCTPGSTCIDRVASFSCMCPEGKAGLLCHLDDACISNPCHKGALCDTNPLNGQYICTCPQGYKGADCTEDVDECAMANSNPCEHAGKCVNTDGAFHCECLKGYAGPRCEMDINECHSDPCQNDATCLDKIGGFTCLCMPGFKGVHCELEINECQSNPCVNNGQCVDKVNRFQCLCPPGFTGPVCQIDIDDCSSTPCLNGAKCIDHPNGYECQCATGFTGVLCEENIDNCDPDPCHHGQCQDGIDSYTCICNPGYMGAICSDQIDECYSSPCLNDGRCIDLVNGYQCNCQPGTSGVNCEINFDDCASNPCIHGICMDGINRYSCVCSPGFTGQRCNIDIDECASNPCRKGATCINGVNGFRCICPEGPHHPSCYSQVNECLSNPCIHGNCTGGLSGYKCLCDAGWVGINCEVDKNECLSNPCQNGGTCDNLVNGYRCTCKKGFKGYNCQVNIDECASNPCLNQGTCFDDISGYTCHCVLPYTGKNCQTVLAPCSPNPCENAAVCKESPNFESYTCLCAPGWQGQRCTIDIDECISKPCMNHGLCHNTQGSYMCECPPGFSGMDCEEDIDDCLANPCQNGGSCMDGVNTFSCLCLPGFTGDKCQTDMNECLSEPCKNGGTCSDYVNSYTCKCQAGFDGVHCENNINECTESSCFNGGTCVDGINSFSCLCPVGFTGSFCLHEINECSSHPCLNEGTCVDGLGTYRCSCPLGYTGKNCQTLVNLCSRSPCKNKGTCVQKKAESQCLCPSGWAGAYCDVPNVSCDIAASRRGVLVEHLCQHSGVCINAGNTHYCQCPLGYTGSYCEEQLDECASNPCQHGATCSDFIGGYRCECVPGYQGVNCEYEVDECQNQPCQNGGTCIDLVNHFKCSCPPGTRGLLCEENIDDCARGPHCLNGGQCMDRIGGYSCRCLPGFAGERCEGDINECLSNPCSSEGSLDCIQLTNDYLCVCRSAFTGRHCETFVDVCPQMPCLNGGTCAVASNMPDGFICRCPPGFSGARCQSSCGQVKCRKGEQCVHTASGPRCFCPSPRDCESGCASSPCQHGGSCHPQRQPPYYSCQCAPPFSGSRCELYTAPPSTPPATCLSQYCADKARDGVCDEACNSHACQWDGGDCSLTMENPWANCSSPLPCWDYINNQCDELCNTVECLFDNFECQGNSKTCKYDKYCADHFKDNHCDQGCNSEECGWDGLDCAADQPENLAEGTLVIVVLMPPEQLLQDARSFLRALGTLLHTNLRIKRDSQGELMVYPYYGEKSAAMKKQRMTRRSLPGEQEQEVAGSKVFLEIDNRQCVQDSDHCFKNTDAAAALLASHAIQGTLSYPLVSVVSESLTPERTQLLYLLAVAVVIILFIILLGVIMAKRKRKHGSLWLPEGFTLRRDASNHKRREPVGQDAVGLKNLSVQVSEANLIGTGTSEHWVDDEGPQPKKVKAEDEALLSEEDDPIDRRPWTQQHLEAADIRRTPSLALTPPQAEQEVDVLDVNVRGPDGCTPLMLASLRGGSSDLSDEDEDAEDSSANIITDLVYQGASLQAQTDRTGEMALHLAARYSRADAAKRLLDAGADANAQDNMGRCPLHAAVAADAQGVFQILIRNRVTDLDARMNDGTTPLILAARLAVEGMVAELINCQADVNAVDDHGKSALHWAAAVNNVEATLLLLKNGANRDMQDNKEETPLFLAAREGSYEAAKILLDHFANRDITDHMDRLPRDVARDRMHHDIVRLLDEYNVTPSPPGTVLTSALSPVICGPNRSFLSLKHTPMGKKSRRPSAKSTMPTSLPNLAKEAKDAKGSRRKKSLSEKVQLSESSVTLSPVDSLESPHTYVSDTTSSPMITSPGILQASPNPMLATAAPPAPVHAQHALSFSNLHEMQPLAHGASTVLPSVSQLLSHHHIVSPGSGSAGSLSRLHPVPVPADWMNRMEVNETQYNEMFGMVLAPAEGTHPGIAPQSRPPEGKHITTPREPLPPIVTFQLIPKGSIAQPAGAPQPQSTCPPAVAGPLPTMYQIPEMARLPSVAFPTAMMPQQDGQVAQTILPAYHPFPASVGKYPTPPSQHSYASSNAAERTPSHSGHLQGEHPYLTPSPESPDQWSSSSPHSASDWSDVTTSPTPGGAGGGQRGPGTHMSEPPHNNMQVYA
Neurogenic locus notch homolog protein 3 (Homo sapiens), sequence (Q9UM47 whole entry, looked up): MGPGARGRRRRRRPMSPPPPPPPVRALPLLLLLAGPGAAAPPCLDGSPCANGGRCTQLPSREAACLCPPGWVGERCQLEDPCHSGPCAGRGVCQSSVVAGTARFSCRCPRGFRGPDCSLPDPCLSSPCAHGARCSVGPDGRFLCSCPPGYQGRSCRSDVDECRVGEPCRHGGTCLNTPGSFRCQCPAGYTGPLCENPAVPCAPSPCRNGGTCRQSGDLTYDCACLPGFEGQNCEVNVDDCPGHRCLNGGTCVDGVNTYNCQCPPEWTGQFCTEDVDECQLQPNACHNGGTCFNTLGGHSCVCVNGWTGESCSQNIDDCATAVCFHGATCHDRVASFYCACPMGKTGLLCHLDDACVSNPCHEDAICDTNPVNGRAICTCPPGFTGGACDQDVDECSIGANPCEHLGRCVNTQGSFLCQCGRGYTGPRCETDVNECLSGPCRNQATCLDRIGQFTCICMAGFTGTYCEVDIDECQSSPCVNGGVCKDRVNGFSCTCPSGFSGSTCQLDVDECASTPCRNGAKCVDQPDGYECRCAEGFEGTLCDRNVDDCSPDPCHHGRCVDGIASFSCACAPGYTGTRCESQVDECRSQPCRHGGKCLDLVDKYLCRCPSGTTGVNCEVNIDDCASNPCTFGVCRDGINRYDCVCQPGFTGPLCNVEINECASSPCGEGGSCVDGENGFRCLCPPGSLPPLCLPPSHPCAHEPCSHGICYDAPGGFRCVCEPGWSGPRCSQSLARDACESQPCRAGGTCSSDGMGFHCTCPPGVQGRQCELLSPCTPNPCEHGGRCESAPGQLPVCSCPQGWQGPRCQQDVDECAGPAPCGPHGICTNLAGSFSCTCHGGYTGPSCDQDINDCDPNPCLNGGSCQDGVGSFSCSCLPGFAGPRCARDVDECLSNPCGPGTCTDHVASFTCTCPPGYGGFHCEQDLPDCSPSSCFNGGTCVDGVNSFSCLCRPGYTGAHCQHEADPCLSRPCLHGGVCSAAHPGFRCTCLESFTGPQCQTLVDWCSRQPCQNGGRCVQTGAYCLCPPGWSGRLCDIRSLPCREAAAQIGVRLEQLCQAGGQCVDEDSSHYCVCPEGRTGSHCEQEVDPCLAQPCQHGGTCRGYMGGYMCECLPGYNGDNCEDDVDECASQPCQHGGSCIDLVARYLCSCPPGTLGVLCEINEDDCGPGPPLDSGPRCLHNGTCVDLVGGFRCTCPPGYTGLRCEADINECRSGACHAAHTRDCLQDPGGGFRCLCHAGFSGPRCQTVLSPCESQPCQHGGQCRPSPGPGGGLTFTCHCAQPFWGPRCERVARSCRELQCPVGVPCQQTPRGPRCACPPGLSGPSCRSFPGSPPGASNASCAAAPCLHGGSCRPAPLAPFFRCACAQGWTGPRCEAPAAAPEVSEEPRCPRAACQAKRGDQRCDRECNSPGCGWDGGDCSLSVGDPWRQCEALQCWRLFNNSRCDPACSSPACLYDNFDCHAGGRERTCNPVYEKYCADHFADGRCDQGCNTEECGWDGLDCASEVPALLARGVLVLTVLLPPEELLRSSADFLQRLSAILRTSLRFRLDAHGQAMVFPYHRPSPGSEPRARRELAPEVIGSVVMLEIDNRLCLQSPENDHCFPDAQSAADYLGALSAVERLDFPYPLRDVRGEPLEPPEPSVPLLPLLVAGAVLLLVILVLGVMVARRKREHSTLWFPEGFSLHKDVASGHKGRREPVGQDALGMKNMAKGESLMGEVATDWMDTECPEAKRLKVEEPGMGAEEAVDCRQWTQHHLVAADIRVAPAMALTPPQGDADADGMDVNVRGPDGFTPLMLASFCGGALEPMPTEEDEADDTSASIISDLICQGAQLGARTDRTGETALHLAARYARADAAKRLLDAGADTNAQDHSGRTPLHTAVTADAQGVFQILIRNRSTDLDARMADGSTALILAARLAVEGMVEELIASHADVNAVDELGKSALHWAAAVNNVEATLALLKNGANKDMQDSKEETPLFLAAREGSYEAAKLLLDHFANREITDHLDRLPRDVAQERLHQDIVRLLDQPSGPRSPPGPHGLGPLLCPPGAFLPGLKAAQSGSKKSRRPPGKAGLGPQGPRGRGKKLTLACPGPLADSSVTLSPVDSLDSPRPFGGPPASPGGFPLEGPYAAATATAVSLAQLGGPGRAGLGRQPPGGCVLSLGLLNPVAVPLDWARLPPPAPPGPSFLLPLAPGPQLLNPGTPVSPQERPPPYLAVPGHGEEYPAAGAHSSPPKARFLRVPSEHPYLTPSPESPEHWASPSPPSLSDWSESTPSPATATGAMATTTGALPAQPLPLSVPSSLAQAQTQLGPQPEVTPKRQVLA

Regarding `O=C1O[C@@H](c2ccccc2)[C@@H](c2ccccc2)N2[C@@H](c3ccc(O)cc3)[C@]3(C(=O)Nc4ccc(C#CCCO)cc43)[C@@H](C(=O)N3CCN(c4ncccn4)CC3)[C@H]12`, the composite z-score in [1] is -1.14; in assay [2], -0.307; in [3] it was -0.265; in assay [4], 0.204; in assay [5] it was 0.973; in assay [6], 0.564. Besides, the composite z-score in assay [7] is 1.35; in [9] it was -0.925; in assay [10], -1.27; in assay [11], 1.54; in assay [15], 1.04; in assay [17] it was -0.698. Further, the figures for the composite z-score in assay [18], in [19] and in assay [20] were 1.74, 1.09 and -0.257, respectively. Also, the z-score in assay [8] is -1.55 (inactive); in assay [12] it was 2.72 (inactive); in assay [13] it was 2 (inactive); in [14], 6.45 (inactive); in assay [16], 2.07 (inactive).

Consider `COc1ccc(C#Cc2ccc3c(c2)[C@]2(C(=O)N3)[C@H](c3ccc(OCCO)cc3)N3[C@H](c4ccccc4)[C@H](c4ccccc4)OC(=O)[C@H]3[C@@H]2C(=O)NC[C@H](O)c2ccccc2)cc1`, for which the composite z-score in assay [1] was -0.338; in assay [2], 0.411; in [3], -0.0276; in [4], 0.422; in [5], 1.16; in [6], 1.55. For the same molecule, the composite z-score is 1.13 in assay [7]; 0.547 in [9]; -0.236 in [10]; 1.57 in [11]; 3.08 in [15]; -0.0977 in [17]. Further, the composite z-score is 0.447 in [18], 1.08 in assay [19] and -0.0152 in assay [20]. Further, the z-score in [8] is -0.164 (inactive); in [12], 4.38 (inactive); in assay [13], 2.39 (inactive); in [14], 4.82 (inactive); in assay [16], 1.16 (inactive).

Take `CC(C)NC(=O)[C@@]1(C)c2ccccc2C(=O)N(Cc2ccc(OC(F)(F)F)cc2)[C@H]1c1ccc(CO)cc1`: the composite z-score in assay [1] was 1.95; in [2], -1.63; in assay [3], -0.167; in assay [4] it was -0.546; in assay [5], -1.25; in assay [6], 0.628. Besides, the composite z-score in assay [7] is 0.865; in assay [9], -0.55; in assay [10], -0.28; in assay [11] it was 0.911; in assay [15], 2.32; in assay [17], -0.221. For the same molecule, the composite z-score is -0.748 in [18], -0.284 in assay [19] and -0.349 in [20]. In addition, the z-score in assay [8] is -3.14 (inactive); in assay [12], 0.738 (inactive); in assay [13], -0.784 (inactive); in assay [14], -1.38 (inactive); in assay [16] it was -1.55 (inactive).

`COCCOC(=O)N1C(=O)[C@@]2(c3cc(C#CC4=CCCCC4)ccc31)[C@H](C(=O)Nc1nc3ccccc3s1)[C@H]1C(=O)O[C@H](c3ccccc3)[C@H](c3ccccc3)N1[C@@H]2c1ccc(O)cc1`: the composite z-score is -0.528 in assay [1]; 1.39 in assay [2]; 0.0156 in assay [3]; 0.176 in assay [4]; 0.992 in assay [5]; 1.15 in [6]. Moreover, the composite z-score in assay [7] was 1.03; in [9], 1.13; in assay [10], 0.103; in assay [11], 1.55; in assay [15], 2.38; in [17] it was -0.0823. The composite z-score in assay [18] is 1.21; in assay [19], 1.07; in assay [20], -0.0975. Moreover, the z-score is 0.0402 (inactive) in assay [8]; 0.128 (inactive) in assay [12]; -0.663 (inactive) in [13]; 0.364 (inactive) in [14]; 0.0627 (inactive) in [16].

Consider `CCN(CC)c1ccc(N2CC=CC34O[C@@H]5/C=C\CCCOC(=O)C5[C@H]3C(=O)N(C(C)CO)[C@@H]4C2=O)cc1` (stereo not given in full), for which the composite z-score in assay [1] was -0.136; in assay [2], -0.207; in assay [3], -0.175; in assay [4], -0.136; in assay [5], -0.0693; in assay [6], 1.87. The composite z-score in [7] is 1.31; in assay [9] it was -0.285; in assay [10] it was -0.236; in assay [11] it was 0.428; in assay [15], 0.347; in assay [17] it was -0.243. Also, the results for the composite z-score in [18], in assay [19] and in [20] were -0.045, 0.204 and -0.189, respectively. Besides, the z-score in assay [8] was -0.768 (inactive); in [12], -0.991 (inactive); in assay [13], -1.47 (inactive); in assay [14], -0.497 (inactive); in [16], 1.42 (inactive).

In the case of `CCCN1C(=O)[C@@]2(Cc3ccccc31)N=C(c1ccc(OCCCO)cc1)O[C@H]2c1ccccc1`, the composite z-score in assay [1] is 0.654; in assay [2] it was 0.27; in assay [3], -0.0909; in assay [4], 0.181; in [5], 0.697; in assay [6] it was 1.55. The composite z-score in [7] is 1.21; in [9], 0.193; in assay [10] it was -0.0852; in assay [11], 1.46; in assay [15], 2.58; in assay [17], 0.235. For the same molecule, the results for the composite z-score in assay [18], in assay [19] and in [20] were 0.643, 0.355 and 0.0192, respectively. Moreover, the z-score in assay [8] is -1.35 (inactive); in [12], -0.306 (inactive); in [13], -7.39 (inactive); in [14], 0.99 (inactive); in [16] it was -0.0139 (inactive).

On to `O=C1NC(=O)C2C1C=CC(C(O)c1ccco1)N2Nc1ccc(Cl)cc1Cl` (stereo not given), for which the composite z-score was 0.388 in [1]; -0.13 in assay [2]; -0.0375 in [3]; -0.0728 in assay [4]; 0.42 in assay [5]; 0.825 in assay [6]. Moreover, the composite z-score in [7] is 1.24; in assay [9] it was 0.549; in [10] it was -0.126; in assay [11], 0.232; in assay [15] it was 1.72; in assay [17], -0.103. Moreover, the composite z-score in assay [18] was 0.223; in assay [19], 0.417; in assay [20], -0.0362. Moreover, the z-score was 1.62 (inactive) in [8]; -25.2 (active) in assay [12]; -1.67 (inactive) in assay [13]; -0.647 (inactive) in [14]; -1.49 (inactive) in assay [16].

With `C=CC[C@@H](OC(=O)Nc1ccc(SC)cc1)c1ccc(O)c(F)c1`, the composite z-score in assay [1] was 0.401; in assay [2] it was 0.601; in assay [3], -0.0729; in assay [4] it was 0.165; in assay [5], -0.131; in [6] it was 1.7. Moreover, the composite z-score in [7] is 1.21; in [9], -0.277; in assay [10], -0.0645; in assay [11], 0.803; in [15] it was 0.724; in assay [17], 0.0276. The results for the composite z-score in assay [18], in assay [19] and in assay [20] were 0.713, -0.0238 and -0.105, respectively. Also, the z-score in assay [8] was 6.7 (inactive); in assay [12], -21.2 (active); in assay [13] it was -19.9 (active); in assay [14], -0.545 (inactive); in assay [16] it was 1.81 (inactive).

As to `CN(C)CCCCCCNC(=O)[C@@H]1C[C@@H]2C(=O)N3CCC[C@H]3C(=O)N2[C@@H]1c1cccc(OCCO)c1`, the composite z-score in assay [1] was found to be 0.117; in assay [2], 2.09; in assay [3] it was 0.1; in assay [4], 1.11; in assay [5], 0.623; in assay [6] it was 0.755. For the same molecule, the composite z-score in assay [7] was 1.48; in assay [9], 0.518; in assay [10] it was -0.0296; in assay [11], 1.54; in [15], 1.66; in assay [17] it was -0.0664. The composite z-score was 1.54 in assay [18], 1.06 in [19] and 0.193 in assay [20]. The z-score in assay [8] was 3.21 (inactive); in [12], 0.108 (inactive); in assay [13], -0.177 (inactive); in assay [14], 1.04 (inactive); in assay [16] it was -0.395 (inactive).
